In ChEMBL document CHEMBL4513216, “Probing the Open Global Health Chemical Diversity Library for Multistage-Active Starting Points for Next-Generation Antimalarials” (ACS Infect Dis, 2020):
The campaign covered roughly 69,000 compounds. About 8,600 (12%) showed an effect of 50% or more. The sample holds strong results, similar compounds and a random draw of the others, so the mix is not that of the screen.

System: Plasmodium berghei
Experiment: Screen against P. berghei liver stage (PbLuc), transformed with Luciferase, at 10uM
Assay type: functional, HepG2
Settings: tested at 10 uM

SMILES	INHIBITION [%]
CCS(=O)(=O)N1CCc2ccc(NC(=O)NC(C)(C)C)cc21	46.1
COc1cccc(N2CCN(Cc3ccc(NC(C)=O)cc3)CC2=O)c1	38.5
CC(=O)N1CCC2(C1)C(=O)N(CC1CC1)c1ccccc12 (configuration not stated)	-19.6
O=C1CC2(CCN(c3nncs3)C2)CN1c1cncnc1 (configuration not stated)	15.4
CCc1ncc(CN2CCOC(Cc3cccc(F)c3)C2)cn1 (configuration not stated)	56.1
Cc1nc(NC(=O)NC(CS(C)(=O)=O)c2ccccc2)sc1C (configuration not stated)	35.1
O=C(CO)N1CC2(CCN(c3ccccc3)C2)C1	-34.6
Cc1nnc(CN(C)C2CCN(c3cccc(-c4cscn4)c3)CC2)o1	23.5
NC(=O)CN1CCC2(CC1)C[C@@H](O)[C@H](c1ccccc1)NC2=O	53.2
CC[C@H]1N(C)CCC[C@]12CCC(=O)N2Cc1ccncc1	43.2
CC1c2ccc(F)cc2CCN1C(=O)c1[nH]c(=O)[nH]c(=O)c1N (configuration not stated)	23.6
Cc1cnn(CC2CCCN2C(=O)c2sccc2-n2cnnn2)c1 (configuration not stated)	-29.1
CCc1nnsc1C(=O)NCc1nnc2n1CCC2	60
Cc1cc(NC(=O)C(C)N2CCN(c3ccc(C#N)cc3F)CC2)no1 (configuration not stated)	55
O=C([C@H]1C[C@H]2[C@H](CCN2Cc2cccs2)O1)N1CCOCC1	24.8
O=C([C@H]1C[C@H]2OCC[C@H]2N(Cc2ccccc2F)C1)N1CCCCO1	59
CO[C@@H]1c2ccccc2C2(CCN(C(=O)CNS(C)(=O)=O)CC2)[C@H]1O	-6.61
O=C1CCCN1Cc1ccc(C(=O)N2CCCC2c2cccs2)cc1 (configuration not stated)	4.52
Cn1c(N)nnc1SCc1ccc(Cl)cc1Br	11.6
CC(C)N1CCC2(CC1)C(=O)N(c1cccnc1)c1ccc(F)cc12	28.2
CCn1cnnc1C1CCN(C(=O)c2ccc3c(c2)nnn3C)CC1	11.9
COc1cc(C)nc(N2CCN(C(=O)c3cc(C)no3)CC2)n1	19.2
CCc1nnsc1C(=O)N1CCCC(n2nc(C)nc2C)C1 (configuration not stated)	-10.75

SMILES	INHIBITION [%]
COc1ccc(NC(=O)N(C)Cc2ccsc2)cn1	17.4
CCc1nc(C2CCCN(C(=O)NC3CC3)C2)no1 (configuration not stated)	-81.1
CN(Cc1ncc(-c2ccccc2)o1)CC1CCCN1c1cccnn1 (configuration not stated)	37
O=C(O)CCn1ccc2c(nnc3c(-c4ccc(F)cc4)cnn32)c1=O	63.6
CC(C)CCn1cc(C(C(=O)O)N2CCC(N3CCSCC3)CC2)cn1 (configuration not stated)	3.06
CN(C)[C@@H]1CN(C(=O)c2ccc3ccccc3n2)C[C@H]1O	14.7
Cn1ccc(C(=O)N2CCOC3(COCCN(CC4CC4)C3)C2)n1 (configuration not stated)	-25.1
Fc1cccc(Nc2nc(N3CCCC3)nc3c2CNCC3)c1	76.8
COc1cccc(CC(=O)N2CCc3ncnc(C)c3CC2)c1	61.5
COCCN(Cc1ccccc1C)c1nc(C)nc2oc(C)nc12	74
CCc1ncc(C(=O)NCCN2CCNC2=O)cn1	22.285
Nc1nc2c(c(N3CCCC(CN4CCCC4=O)C3)n1)CCNCC2 (configuration not stated)	48.5
Cc1cc(=O)n2nc(Oc3cccc(I)c3)sc2n1	35.7
Cc1ccc(C(CNC(=O)c2cc(=O)c3ccccc3[nH]2)N(C)C)cc1 (configuration not stated)	-5.22
COCCCC1(C(=O)O)CCCN(C(=O)c2ccc(Cl)cc2F)C1 (configuration not stated)	39.3
CCSc1ncc(Cl)c(C(=O)NC(CCSC)C(=O)O)n1 (configuration not stated)	15.9
CS(=O)(=O)N1CCC2(CN(C(=O)c3cccnc3)C2)C1	33.5
Cc1cc2c(=O)n3c(nc2s1)CCN(C(=O)c1cnn(C)c1)CC3	-11.7
COc1ccc2c(c1)OC1(CCN(Cc3ccc(F)cc3)CC1)CC2=O	51.6
CC(C)NC(=O)COc1cccc(-c2nc(C(C)C)no2)c1	26.8
CCN(c1ccsc1C(=O)N1CCC(C)CC1)S(=O)(=O)c1ccccc1	-8
O=C(c1ccc2ccc(N3CCN(CC4CC4)CC3)n2c1)N1CCCO1	40.8
CC(=O)NCC(=O)N1CCc2c(CN(C)C)nn(C(C)C)c2C1	34.9

SMILES	INHIBITION [%]
O=C(NCC(=O)N1CCCC1Cc1cccc(F)c1)C1CCCC1 (configuration not stated)	7.19
CC(C)C1CN(C(=O)c2ccc(C(N)=O)cc2)CCS1 (configuration not stated)	0.139
CCn1cc(C2=CCN(CCCOc3ccccc3)CC2)cn1	9.56
CC(CCNC(=O)NCCNc1cnccn1)c1ccccc1 (configuration not stated)	-10.4
c1ccc(CN2Cc3[nH]nc(COc4cccnc4)c3C2)nc1	25.8
CC1CN(Cc2cccc(C#N)c2)CCN1c1ccc2nncn2n1 (configuration not stated)	53.5
Cc1cccc(-c2nc(N)nc3c2CN(C(=O)c2ccncn2)C3C)c1 (configuration not stated)	19.9
NC(=O)CC1CCN(C(=O)NCc2cccc(-n3cccn3)c2)CC1	-0.378
CC(=O)N1[C@H](CN(C)C)C[C@@H]2CN(C(=O)c3cccn3C)CC[C@@H]21	-9.74
N#Cc1cccc(CN(CCO)Cc2ccsc2)c1	33.4
Cc1nn(C)c(C)c1C(=O)N1CCN(c2ccncc2Cl)CC1	43.9
c1cnc(N2CCO[C@@H]3CN(Cc4ccoc4)C[C@@H]3C2)nc1	33.5
CN(Cc1ccccc1)CC(O)Cn1cnc2ccsc2c1=O (configuration not stated)	56.6
O=C(NC1CC1)[C@@H]1CN(Cc2ccc3c(c2)OCO3)C[C@H]2OCC[C@H]21	13.7
COCc1nn(C(C)C)c2c1CCN(Cc1cccs1)C2	23.5
CCOC1COC2(CCN(Cc3cccc(C)n3)CC2)C1 (configuration not stated)	25.6
CN1CCN(Cc2c(-c3ccco3)[nH]c3ncccc23)CC1	-0.371
CCN1CCN(C(C)CNC(=O)Nc2nnc(C(C)C)s2)CC1 (configuration not stated)	-11.6
CC(C)NC(=O)C1CN(C(=O)COc2ccccc2)CC12CCOCC2 (configuration not stated)	24.1
N#CCCN(CC(=O)Nc1ccc(Br)cc1Cl)Cc1cccnc1	64.3
CN(C)C(=O)CO[C@H]1CN(Cc2ccc(F)cc2)[C@@H]2CCCO[C@H]12	25.1
